Laboratory results reported in PubChem BioAssay (NCATS).
Results filed as inconclusive are left out. Activity calls are given as the source filed them. Unless noted, the call rests on the fitted dose curve; in most records, active means well fitted curve in the direction sought with a large enough effect; inconclusive means small, poorly fitted or top-dose-only effect, or another doubt; inactive means no such curve, though single readings can be large; an effect the other way counts as inactive or inconclusive.

tested on: not listed separately; assay: qHTS assay for small molecule antagonists of the retinoid-related orphan receptor gamma (ROR-gamma) signaling pathway - cell viability counter screen (AID 720652; active means well fitted curve in the direction sought with a large enough effect in the repeat runs; an effect the other way counts as inactive or inconclusive;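 further: compound exposure lasted 16 hr before ATP read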; further: potency means the concentration at half of the fitted maximal effect;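 on activity change, negative = cytotoxicity: CHO reporter cells with doxycycline-induced ROR-gamma expression; on the % scale 0 is the no-effect control and ±100 the full control effect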); details: RORgamma reporter cell line viability counter screen; series mostly up to 92.2 µM; activity change, negative = cytotoxicity: at the top concentration
In short: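 CHO RORE-LUC/TET-ROR line, 1,000 cells/well, 37 C 5% CO2 5 hr; cpd or DMSO + doxycycline induction, 16 hr. CellTiter-Glo, 30 min RT, luminescence = ATP content.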

SMILES	Potency	activity change, negative = cytotoxicity
COc1cccc2c1C(=O)c1c(O)c3c(c(O)c1C2=O)C[C@@](O)(C(C)=O)C[C@@H]3O[C@H]1C[C@H](N)[C@H](O)[C@H](C)O1	13.3 µM (active)	–
NC(=NCCCCCCN=C(N)/N=C(\N)Nc1ccc(Cl)cc1)/N=C(\N)Nc1ccc(Cl)cc1	42.2 µM (active)	–
Oc1ccc(Cl)cc1Sc1cc(Cl)ccc1O	–	4.93% (inactive)

biological target: T1, Hexokinase-4 (Homo sapiens) + Glucokinase regulatory protein (Homo sapiens) (UniProt P35557+Q14397); assay: qHTS assay for inhibitors of recombinant human GCK-GKRP interaction: Diaphorase-coupled assay (AID 743205); details: G6PDH/diaphorase resorufin fluorescence; series mostly up to 57.5 µM; activity change, positive = activation: at the top concentration
In short: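 Compounds pre-incubated 20 min with substrate, then 10 nM GST-GCK with 10 nM FLAG-GKRP added. GCK activity coupled via G6PDH and diaphorase to resorufin (5 mM glucose, 0.4 mM ATP, 0.15 mM NADP+, pH 7.6), read kinetically over 30 minutes at Ex 525/Em 590 nm.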

T1 sequence (P35557 whole entry, looked up): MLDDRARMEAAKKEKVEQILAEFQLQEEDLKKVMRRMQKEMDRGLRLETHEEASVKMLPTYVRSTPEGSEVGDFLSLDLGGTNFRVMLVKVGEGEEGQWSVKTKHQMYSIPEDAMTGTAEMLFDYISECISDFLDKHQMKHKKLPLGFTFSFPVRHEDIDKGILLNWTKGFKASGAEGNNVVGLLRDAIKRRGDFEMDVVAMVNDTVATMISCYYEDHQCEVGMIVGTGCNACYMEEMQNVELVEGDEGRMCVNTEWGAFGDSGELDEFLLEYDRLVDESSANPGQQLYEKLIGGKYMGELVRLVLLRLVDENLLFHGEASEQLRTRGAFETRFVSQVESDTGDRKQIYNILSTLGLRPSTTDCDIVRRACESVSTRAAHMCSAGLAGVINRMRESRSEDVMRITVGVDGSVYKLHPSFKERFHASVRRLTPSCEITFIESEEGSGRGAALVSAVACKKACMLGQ
T1 sequence (Q14397 whole entry, looked up): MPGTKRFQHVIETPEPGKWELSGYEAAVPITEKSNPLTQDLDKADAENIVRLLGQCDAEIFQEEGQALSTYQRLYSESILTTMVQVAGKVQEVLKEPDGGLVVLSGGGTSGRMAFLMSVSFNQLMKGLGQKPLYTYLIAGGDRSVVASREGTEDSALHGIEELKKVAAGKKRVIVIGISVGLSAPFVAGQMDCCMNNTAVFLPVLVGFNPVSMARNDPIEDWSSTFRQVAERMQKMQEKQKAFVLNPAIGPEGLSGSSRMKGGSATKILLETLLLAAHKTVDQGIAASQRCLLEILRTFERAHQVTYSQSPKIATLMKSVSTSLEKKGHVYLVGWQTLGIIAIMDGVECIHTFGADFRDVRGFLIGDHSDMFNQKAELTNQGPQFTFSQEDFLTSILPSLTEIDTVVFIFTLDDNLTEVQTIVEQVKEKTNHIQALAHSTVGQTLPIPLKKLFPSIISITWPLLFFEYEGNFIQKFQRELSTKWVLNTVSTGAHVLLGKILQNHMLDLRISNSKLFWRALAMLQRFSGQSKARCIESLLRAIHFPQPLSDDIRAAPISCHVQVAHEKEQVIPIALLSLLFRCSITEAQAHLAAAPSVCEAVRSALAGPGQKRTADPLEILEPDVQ

SMILES	activity change, positive = activation
CC(C)C[C@H]1C(=O)N2CCC[C@H]2[C@]2(O)O[C@](NC(=O)[C@@H]3C=C4c5cccc6[nH]c(Br)c(c56)C[C@H]4N(C)C3)(C(C)C)C(=O)N12	-29.1% (inactive)
COC(=O)[C@H]1[C@H]2C[C@H]3c4[nH]c5ccccc5c4CCN3C[C@H]2CC[C@@H]1O	-14.5% (inactive)
CCC(NC(C)C)C(O)c1ccc(O)c(O)c1 (centres undefined)	-45.4% (inactive)
COc1cc(NS(C)(=O)=O)ccc1Nc1c2ccccc2nc2ccccc12	-33.7% (inactive)
CC[C@H](C)C(=O)O[C@H]1CCC=C2C=C[C@H](C)[C@H](CC[C@@H]3C[C@@H](O)CC(=O)O3)[C@H]21	-10.7% (inactive)
CCCC1O[C@@H]2C[C@H]3[C@@H]4CCC5=CC(=O)C=C[C@]5(C)[C@H]4[C@@H](O)C[C@]3(C)[C@]2(C(=O)CO)O1 (some centres undefined)	-3.38% (inactive)
Nc1cc(Cl)c(NC2=NCCN2)c(Cl)c1	-16.7% (inactive)
CC1(C)CCC(NC(=O)[C@@H](N)CCC(=O)O)CC1	-0.791% (inactive)
CNCCC=C1c2ccccc2CCc2ccccc21	-4.13% (inactive)
C[C@@H]1C(=O)NC2=Nc3cccc(Cl)c3CN21	-2.84% (inactive)
CC(CCc1ccccc1)NCC(O)c1ccc(O)c(C(N)=O)c1 (centres undefined)	-8.09% (inactive)
C[N+]1(CCCCC[N+]2(C)CCCC2)CCCC1	-3.32% (inactive)
N[C@@H](Cc1cnc[nH]1)C(=O)O	0.701% (inactive)
C1CCc2nnnn2CC1	-7.35% (inactive)
N[C@H](CO)C(=O)O	-2.89% (inactive)
O=C(O)c1cc2cc(Cc3cccnc3)ccc2o1	13.8% (inactive)
CCCn1c(=O)[nH]c(=O)c2[nH]cnc21	-4.22% (inactive)
CN1C2CCC1CC(OC(=O)c1c[nH]c3ccccc13)C2 (centres undefined)	-2.66% (inactive)
CNCCC(Oc1ccccc1C)c1ccccc1 (centres undefined)	2.4% (inactive)
CC(=O)O[C@H]1C[C@@H]2CC[C@@H]3[C@H](CC[C@@]4(C)[C@H]3C[C@H]([N+]3(C)CCCCC3)[C@@H]4OC(C)=O)[C@@]2(C)C[C@@H]1[N+]1(C)CCCCC1	-5.53% (inactive)
O=C1CCC(c2ccc(-n3ccnc3)cc2)=NN1	-3.37% (inactive)
CC(C)COC(=O)OCN1C(=O)CN(CCN2CC(=O)N(COC(=O)OCC(C)C)C(=O)C2)CC1=O	-2.27% (inactive)

biological target: T1, Hexokinase-4 (Homo sapiens) + Glucokinase regulatory protein (Homo sapiens); assay: qHTS assay for inhibitors of recombinant human GCK-GKRP interaction: ADP-Glo assay (AID 743206); details: ADP-Glo luminescence, 60 min, 0% = vehicle-only wells with enzyme present; series mostly up to 76.9 µM; activity, positive = activation: at the top concentration;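 further: plate controls were DMSO plus enzyme for no effect and no enzyme for full effect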
In short: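 Pin-transferred compounds meet a 15 nM GST-GCK/15 nM FLAG-GKRP/2 uM S6P mix (dispense concentrations). ATP is then added to 0.4 mM final with 5 mM glucose, and the reaction runs 60 min at room temperature. ADP is quantified luminescently.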

SMILES	activity, positive = activation
CC(C)C[C@H]1C(=O)N2CCC[C@H]2[C@]2(O)O[C@](NC(=O)[C@@H]3C=C4c5cccc6[nH]c(Br)c(c56)C[C@H]4N(C)C3)(C(C)C)C(=O)N12	-2.59% (inactive)
COC(=O)[C@H]1[C@H]2C[C@H]3c4[nH]c5ccccc5c4CCN3C[C@H]2CC[C@@H]1O	0.756% (inactive)
CCC(NC(C)C)C(O)c1ccc(O)c(O)c1 (centres undefined)	5.11% (inactive)
COc1cc(NS(C)(=O)=O)ccc1Nc1c2ccccc2nc2ccccc12	-0.978% (inactive)
CC[C@H](C)C(=O)O[C@H]1CCC=C2C=C[C@H](C)[C@H](CC[C@@H]3C[C@@H](O)CC(=O)O3)[C@H]21	4.27% (inactive)
CCCC1O[C@@H]2C[C@H]3[C@@H]4CCC5=CC(=O)C=C[C@]5(C)[C@H]4[C@@H](O)C[C@]3(C)[C@]2(C(=O)CO)O1 (some centres undefined)	5% (inactive)
Nc1cc(Cl)c(NC2=NCCN2)c(Cl)c1	3.75% (inactive)
CC1(C)CCC(NC(=O)[C@@H](N)CCC(=O)O)CC1	4.73% (inactive)
CNCCC=C1c2ccccc2CCc2ccccc21	-2.85% (inactive)
C[C@@H]1C(=O)NC2=Nc3cccc(Cl)c3CN21	3.39% (inactive)
CC(CCc1ccccc1)NCC(O)c1ccc(O)c(C(N)=O)c1 (centres undefined)	2.96% (inactive)
C[N+]1(CCCCC[N+]2(C)CCCC2)CCCC1	4.21% (inactive)
N[C@@H](Cc1cnc[nH]1)C(=O)O	3.78% (inactive)
C1CCc2nnnn2CC1	-2.02% (inactive)
N[C@H](CO)C(=O)O	1.11% (inactive)
O=C(O)c1cc2cc(Cc3cccnc3)ccc2o1	5.36% (inactive)
CCCn1c(=O)[nH]c(=O)c2[nH]cnc21	1.43% (inactive)
CN1C2CCC1CC(OC(=O)c1c[nH]c3ccccc13)C2 (centres undefined)	-0.36% (inactive)
CNCCC(Oc1ccccc1C)c1ccccc1 (centres undefined)	-2.37% (inactive)
CC(=O)O[C@H]1C[C@@H]2CC[C@@H]3[C@H](CC[C@@]4(C)[C@H]3C[C@H]([N+]3(C)CCCCC3)[C@@H]4OC(C)=O)[C@@]2(C)C[C@@H]1[N+]1(C)CCCCC1	3.85% (inactive)
O=C1CCC(c2ccc(-n3ccnc3)cc2)=NN1	-3.05% (inactive)
CC(C)COC(=O)OCN1C(=O)CN(CCN2CC(=O)N(COC(=O)OCC(C)C)C(=O)C2)CC1=O	1.64% (inactive)

biological target: T1, Hexokinase-4 (Homo sapiens) + Glucokinase regulatory protein (Homo sapiens); assay: qHTS assay for inhibitors of recombinant human GCK-GKRP interaction: HTRF assay (AID 743207); details: recombinant GCK-GKRP HTRF binding, 60 min, with sorbitol-6-phosphate; series mostly up to 57.5 µM; activity change, negative = inhibition: at the top concentration;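 further: 0% = DMSO with GCK present and -100% = DMSO wells lacking GCK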
In short: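 HTRF binding of 5 nM GST-GCK and 5 nM FLAG-GKRP with 2 uM S6P in pH 7.1 Hepes buffer (MgCl2, KCl, DTT, Tween 20, BSA). Anti-FLAG XL665 and anti-GST donor added, 60 min at room temperature; 665/615 nm read, normalized to with- and without-GCK controls.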

SMILES	activity change, negative = inhibition
CC(C)C[C@H]1C(=O)N2CCC[C@H]2[C@]2(O)O[C@](NC(=O)[C@@H]3C=C4c5cccc6[nH]c(Br)c(c56)C[C@H]4N(C)C3)(C(C)C)C(=O)N12	2.26% (inactive)
COC(=O)[C@H]1[C@H]2C[C@H]3c4[nH]c5ccccc5c4CCN3C[C@H]2CC[C@@H]1O	0.0737% (inactive)
CCC(NC(C)C)C(O)c1ccc(O)c(O)c1 (centres undefined)	2.47% (inactive)
COc1cc(NS(C)(=O)=O)ccc1Nc1c2ccccc2nc2ccccc12	-2.44% (inactive)
CC[C@H](C)C(=O)O[C@H]1CCC=C2C=C[C@H](C)[C@H](CC[C@@H]3C[C@@H](O)CC(=O)O3)[C@H]21	7.95% (inactive)
CCCC1O[C@@H]2C[C@H]3[C@@H]4CCC5=CC(=O)C=C[C@]5(C)[C@H]4[C@@H](O)C[C@]3(C)[C@]2(C(=O)CO)O1 (some centres undefined)	-11.4% (inactive)
Nc1cc(Cl)c(NC2=NCCN2)c(Cl)c1	0.159% (inactive)
CC1(C)CCC(NC(=O)[C@@H](N)CCC(=O)O)CC1	5.48% (inactive)
CNCCC=C1c2ccccc2CCc2ccccc21	0.76% (inactive)
C[C@@H]1C(=O)NC2=Nc3cccc(Cl)c3CN21	-6.07% (inactive)
CC(CCc1ccccc1)NCC(O)c1ccc(O)c(C(N)=O)c1 (centres undefined)	5.5% (inactive)
C[N+]1(CCCCC[N+]2(C)CCCC2)CCCC1	4.95% (inactive)
N[C@@H](Cc1cnc[nH]1)C(=O)O	-9.15% (inactive)
C1CCc2nnnn2CC1	-0.271% (inactive)
N[C@H](CO)C(=O)O	19.8% (inactive)
O=C(O)c1cc2cc(Cc3cccnc3)ccc2o1	-11.6% (inactive)
CCCn1c(=O)[nH]c(=O)c2[nH]cnc21	20.6% (inactive)
CN1C2CCC1CC(OC(=O)c1c[nH]c3ccccc13)C2 (centres undefined)	-12.1% (inactive)
CNCCC(Oc1ccccc1C)c1ccccc1 (centres undefined)	-3.88% (inactive)
CC(=O)O[C@H]1C[C@@H]2CC[C@@H]3[C@H](CC[C@@]4(C)[C@H]3C[C@H]([N+]3(C)CCCCC3)[C@@H]4OC(C)=O)[C@@]2(C)C[C@@H]1[N+]1(C)CCCCC1	0.0528% (inactive)
O=C1CCC(c2ccc(-n3ccnc3)cc2)=NN1	12.3% (inactive)
CC(C)COC(=O)OCN1C(=O)CN(CCN2CC(=O)N(COC(=O)OCC(C)C)C(=O)C2)CC1=O	3.02% (inactive)
